Source: PubChem BioAssay (National Center for Advancing Translational Sciences (NCATS))
IMPase cell inh – cell-permeable inhibitors of inositol monophosphatase (IMPase); CHO-M1 cells, IP1 accumulation, HTRF TR-FRET ratio; inhibition (IP1 accumulation), % at 46.1 µM; 120,000 tested, under 10 active; P97697; active means well fitted curve in the direction sought with a large enough effect in the signal ratio, not every such curve was filed as active; inconclusive means small, poorly fitted or top-dose-only effect, or a change in a side signal; inactive means no such curve, though single readings can be large or run the other way; the % refers to the signal ratio;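 further: cells stimulated with carbachol in lithium chloride buffer; plate controls were DMSO basal wells for no effect and reference inhibitor wells for full effect; higher means more IMPase inhibition seen as more IP1 and lower FRET ratio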
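The IP-One HTRF competitive assay in carbachol-stimulated CHO-M1 cells quantifies cellular IP1. Compounds spanned up to 46 uM final, and activity is expressed as AC50 from concentration-response fits of the ratio and donor data.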
IMPase Li cell – cell-permeable IMPase inhibitors with lithium potentiation; 0.35% of 210,000 active; Potency, µM (titrated, usually from 59.4 µM), without a hit: at the top dose activity, negative = IMPase inhibition, most hits filed as inhibitors; AID 1457; CHO-M1 cells, IP1 TR-FRET (IP-One), carbachol + lithium;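 further: IP1 builds up when IMPase is blocked and the TR-FRET signal falls; potency means the concentration at half of the fitted maximal effect; plate controls were basal vehicle for no effect and high inhibitor control for full effect; nearly all actives have a fitted effect of over 50% in size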
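Concentration–response in CHO-M1 cells, lithium-potentiated; 30 min at 37C. IP1 detected by competitive TR-FRET after 10 min lysis at RT. Hill-fitted AC50.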
NPSR antag – antagonists of human neuropeptide S receptor cAMP signaling; Q6W5P4; CHO-NPSR cells, cAMP TR-FRET, antagonist mode; Potency, µM (highest dose often 38.3 µM), without a hit: top-dose activity change, negative = inhibition, actives largely listed as inhibitors; 1% of 220,000 active; further: potency means the concentration at half of the fitted maximal effect; nearly all actives have a fitted effect of over 50% in size
Target sequence (Q6W5P4 whole entry, looked up): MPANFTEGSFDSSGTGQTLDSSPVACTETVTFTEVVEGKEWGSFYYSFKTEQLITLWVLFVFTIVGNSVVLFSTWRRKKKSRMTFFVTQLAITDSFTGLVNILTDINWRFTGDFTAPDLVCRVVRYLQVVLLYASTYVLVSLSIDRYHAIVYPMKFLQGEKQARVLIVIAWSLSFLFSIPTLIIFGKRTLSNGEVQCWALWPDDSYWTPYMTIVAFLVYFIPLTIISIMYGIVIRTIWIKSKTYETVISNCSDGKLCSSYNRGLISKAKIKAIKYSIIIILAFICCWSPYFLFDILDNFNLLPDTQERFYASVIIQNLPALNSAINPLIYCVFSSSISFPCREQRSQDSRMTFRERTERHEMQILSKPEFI
ALDH1A1 block – inhibitors of human aldehyde dehydrogenase 1A1; Potency, µM (titrated, usually from 75.3 µM), inactives show at the highest dose activity, negative = inhibition, actives largely listed as inhibitors; AID 1030; P00352; Purified ALDH1A1, NADH fluorescence, propionaldehyde substrate; 7.3% of 220,000 active; active means well fitted inhibition curve with a large enough effect, not every such curve was filed as active; inconclusive means small, poorly fitted or top-dose-only effect, or another doubt; inactive means no such curve, though single readings can be large or run the other way;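 further: potency means the concentration at half of the fitted maximal effect; plate controls were no enzyme wells and a reference inhibitor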
Target sequence (P00352 whole entry, looked up): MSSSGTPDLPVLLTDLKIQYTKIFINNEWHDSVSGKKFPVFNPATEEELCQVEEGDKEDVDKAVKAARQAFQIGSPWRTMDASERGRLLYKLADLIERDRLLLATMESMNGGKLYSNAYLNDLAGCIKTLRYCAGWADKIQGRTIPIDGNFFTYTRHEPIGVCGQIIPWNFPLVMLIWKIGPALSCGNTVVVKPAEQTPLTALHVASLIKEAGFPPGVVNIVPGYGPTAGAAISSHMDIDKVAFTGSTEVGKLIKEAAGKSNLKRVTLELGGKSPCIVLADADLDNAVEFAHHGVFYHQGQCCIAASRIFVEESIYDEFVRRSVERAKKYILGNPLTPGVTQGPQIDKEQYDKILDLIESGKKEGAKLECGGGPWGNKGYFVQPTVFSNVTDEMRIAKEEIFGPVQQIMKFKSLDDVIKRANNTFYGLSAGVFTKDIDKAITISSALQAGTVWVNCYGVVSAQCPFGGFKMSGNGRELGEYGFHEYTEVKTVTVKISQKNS
HPGD inh – inhibitors of human 15-hydroxyprostaglandin dehydrogenase (HPGD); P15428; 4.3% of 150,000 active; purified HPGD, NADH fluorescence kinetic, PGE2 substrate; AID 894; Potency, µM, for the others: at the highest dose activity change, negative = inhibition, actives largely listed as inhibitors; active means well fitted inhibition curve with a large enough effect, not every such curve was filed as active; inconclusive means small, poorly fitted or top-dose-only effect, or another doubt; inactive means no such curve, though single readings can be large or run the other way; further: potency means the concentration at half of the fitted maximal effect
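20 nM HPGD preincubated 15 min at room temperature with compound in 50 mM Tris-HCl pH 8, 0.01% Tween 20. Started with 1 mM NAD+ and 30 uM prostaglandin E2; NADH fluorescence (360/450 nm) read 5 times over 30-s intervals, last minus first.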
PNC assembly inh – perinucleolar compartment assembly inhibition; 3.1% of 140,000 active; PC3M PTB-GFP, PNC prevalence imaging, 16 h; active compounds read low; activity change (PNC), negative = inhibition, % at 10 µM;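 active means readout at or below -70, meaning at least 70% loss of cells showing the perinucleolar compartment, a nuclear body marking cancer cells; inconclusive means readout between -30 and a set limit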;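 further: plate controls were DMSO wells for no effect and camptothecin positive control wells for full effect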
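Compounds are pinned in duplicate onto adhered PC3M cells stably expressing GFP-tagged PTB and incubated 16 h at 37 C. Cells are then fixed, nuclei stained with Hoechst, and PNC-positive cells counted.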
* marks the source's active call; other numbers are inactive results; u = inconclusive; x = no result given; [ ] = remark or other dose. Compounds with a hit are over-represented: about 11% of the library has one in this group of screens. Unless noted, the call rests on the fitted dose curve; in most records, active means well fitted curve in the direction sought with a large enough effect; inconclusive means small, poorly fitted or top-dose-only effect, or another doubt; inactive means no such curve, though single readings can be large; an effect the other way counts as inactive or inconclusive. Unless noted, on the % scale 0 is the no-effect control and ±100 the full control effect.

SMILES	IMPase cell inh	IMPase Li cell	NPSR antag	ALDH1A1 block	HPGD inh	PNC assembly inh
CCC(=O)c1ccc2c(c1)OCCO2	x	x	11.6%	x	x	x
CCOC(=O)Cn1c(=N)n(CCOc2ccc(Br)cc2)c2ccccc21	x	x	36.0%	9.6%	x	x
Cc1ccc(N=C2NC(=O)/C(=C/C=C/c3ccco3)S2)cc1	x	4.2%	-27.6%	4.47µM*	-22.5%	22.0
COc1cccc(C2CC(C(F)(F)F)n3ncc(C(=O)O)c3N2)c1 (stereo not given)	5.7	-1.0%[38.3 µM]	-8.0%[7.67 µM]	14.0%	-6.9%	u
c1ccc(-c2nnc(SCC3CCCCO3)nc2-c2ccccc2)cc1 (stereo not given)	x	16.6%	-58.7%	u	x	x
Cc1csc(NC(=O)CSc2nnc(-c3ccco3)n2C)n1	3.9	-6.9%[38.3 µM]	-2.0%[46.1 µM]	u	-5.3%	-15.4
CC(C)CC(=O)NC(NC(=S)Nc1cccc2cccnc12)C(Cl)(Cl)Cl (stereo not given)	-2.1	-0.3%[38.3 µM]	u	-10.2%	-4.7%	-6.9
CN1c2ccccc2C(C)(C)C12CC(c1cccc(S(=O)(=O)N3CCCC3)c1)=NO2 (stereo not given)	x	0.4%	5.3%	-10.4%	-20.8%	-117.0*
CC(=O)N=Cc1c(C)c(C#N)c(=O)n(C)c1O	x	-3.5%	22.8%	-3.3%	x	x
O=C(O)c1ccccc1-c1nc2ccccc2n1-c1ccccc1	x	-8.5%	2.2%	-0.3%	3.3%	-109.0*
Cn1c(=O)oc2cc(S(=O)(=O)NCCC(=O)NCCc3ccc(Cl)cc3)ccc21	-14.5	17.6%[38.3 µM]	-9.2%[46.1 µM]	-11.2%	-2.4%	-28.3
CC1(C)CC(=O)C(=Cc2cn(CCC#N)nc2-c2ccc(F)cc2)C(=O)C1	x	-8.8%	-10.4%	-1.2%	20µM*	u
O=C(CSc1ccccc1C(=O)O)NC1CCCCCCC1	-1.1	29.8%[38.3 µM]	-6.1%[46.1 µM]	u	-1.9%	-20.1
Cc1ccc(/C=N/NC(=O)NC2CCCCC2)o1	x	29.8%	3.7%	3.55µM*	x	x
Cc1ccccc1N/C(=C(/C(Cl)=C(Cl)Cl)[N+](=O)[O-])n1nnc2ccccc21	6.4	-10.4%[38.3 µM]	-8.4%[46.1 µM]	14.1µM*	-14.7%	-3.3
CCc1ccc(C(=O)N2CCCC2)s1	0.8	7.0%	4.1%[46.1 µM]	u	15.8µM*	u
O=[N+]([O-])c1ccccc1S(=O)(=O)N1CCN(CC2CC3C=CC2C3)CC1 (stereo not given)	x	8.9%	-2.2%	14.1µM*	x	x
CCn1c(CNC(=O)c2ccc(OC)cc2)nnc1SCC(=O)c1ccccc1	-3.6	6.4%	-6.4%[46.1 µM]	12.6µM*	-16.4%	9.6
Cc1csc(NC(=O)c2ccc(C)c(S(=O)(=O)N3CCCCC3)c2)n1	0.1	-2.3%[38.3 µM]	-23.7%[46.1 µM]	-4.6%	-10.6%	16.8
COc1ccccc1NC(=O)c1cc2c(n(-c3ccc(C)cc3)c1=O)CC(C)(C)CC2=O	17.4	x	x	x	x	x
CCOC(=O)c1oc2ccccc2c1CN1CCOCC1	5.4	-0.7%[38.3 µM]	2.5%[46.1 µM]	11.2µM*	-9.0%	11.0
CCOC(=O)C1=C(c2ccccc2)OC(N)=C(C#N)C1c1ccc(Br)s1 (stereo not given)	11.3	1.4%	-35.6%	-4.1%	-14.5%	-17.0
COc1cc(OC)cc(C(=O)NC(C)c2ccc(Br)cc2)c1 (stereo not given)	x	-5.9%	-31.1%	3.1%	x	x
COC(=O)c1ccc2c(=O)[nH]c(CSc3nc(C)cs3)nc2c1	x	1.3%	-18.3%	23.8µM*	x	x
COc1cccc(N2CCN(c3ncnc4c3[nH]c3ccc(F)cc34)CC2C)c1 (stereo not given)	14.9	31.6%[38.3 µM]	2.51µM*	-5.9%	-17.3%	68.8
SMILES	IMPase cell inh	IMPase Li cell	NPSR antag	ALDH1A1 block	HPGD inh	PNC assembly inh
Clc1ccccc1-c1nnn(Cc2ccc(-c3nn[nH]n3)cc2)n1	3.9	16.1%[38.3 µM]	-5.3%[46.1 µM]	15.8µM*	12.6µM*	17.4
CCN1CCCC1CNC(=O)c1cn(CC)c2ccc(S(=O)(=O)N3CCCCCC3)cc2c1=O (stereo not given)	6.8	7.7%	1.3%[46.1 µM]	u	-3.0%	22.2
O=c1cc(CN2CCN(c3ccc(O)cc3)CC2)nc2scc(-c3ccccc3)n12	x	8.6%	0.2%	14.1µM*	x	x
O=C(C[n+]1ccc(C(=O)N/N=C/c2ccc(O)cc2)cc1)c1ccccc1	5.8	42.9%[38.3 µM]	-0.5%[46.1 µM]	1.58µM*	-13.9%	7.0
CCCNC(=O)COC(=O)c1ccc(Cl)c(S(=O)(=O)N2CCCC2)c1	6.8	-0.2%[38.3 µM]	-9.9%[46.1 µM]	7.94µM*	-15.9%	15.2
Cc1c(C(=O)OCc2ccccc2)[nH]c2c1C(=O)CC(c1ccc(Cl)cc1)C2 (stereo not given)	9.2	x	x	x	x	x
O=C(Cc1noc2ccccc12)NNC(=S)Nc1ccc(Cl)cc1	x	-6.6%	-4.8%	25.1µM*	x	x
C#CCNC(=O)C1=C[C@@H](c2ccc3c(c2)OCO3)[C@H](CCCO)[C@@H](OCC)O1	x	-2.9%	4.4%	u	x	x
CCn1c(=O)cc(SCC(=O)NCC2CCCO2)c2ccccc21 (stereo not given)	-7.2	-17.4%[38.3 µM]	-22.7%[46.1 µM]	u	u	u
Cc1cccc(NC(=O)/C=C/c2ccc(Cl)cc2)n1	-1.0	-4.1%	-5.7%[46.1 µM]	3.6%	0.2%	28.9
O=C(NCCc1ccccc1F)C1CCCN1S(=O)(=O)c1ccc2ccccc2c1 (stereo not given)	13.3	36.1%	-7.5%[46.1 µM]	2.4%	15.8µM*	-9.9
COc1ccccc1CNC(=O)C(CC(C)C)NC(=O)C1CCC(C)CC1 (stereo not given)	3.3	6.3%[38.3 µM]	-13.7%[46.1 µM]	-1.6%	-9.4%	-102.3*
CC(=O)OCC1OC(n2c(Br)nc3c(=O)[nH]c(N)nc32)C(OC(C)=O)C1OC(C)=O (stereo not given)	x	-7.3%	x	16.3%	-16.1%	x
O=C(CN1CCOCC1)Nc1cc(C(F)(F)F)ccc1Cl	x	24.4%	8.4%	14.2%	x	x
C=CCNC(=S)NNC(=O)c1ccc(OC(C)C)cc1	7.4	-6.0%[38.3 µM]	-13.8%[46.1 µM]	u	-16.3%	-90.6*
O=S1(=O)CC/C(=N\Nc2ccccc2)c2ccsc21	x	4.2%	12.8%	25.1µM*	x	x
C=CCNC(=O)/C(=C/c1ccc(Br)cc1)NC(=O)c1ccccc1OC	x	-1.8%	-4.0%	2.7%	x	x
CN(C(=O)COC(=O)c1ccc(-c2ccc(O)cc2)cc1)C1CCS(=O)(=O)C1 (stereo not given)	x	x	-11.4%	13.5%	x	x
O=C(O)CCC(=O)Nc1ccc(S(=O)(=O)N2CCCC2)cc1	7.5	17.5%[38.3 µM]	6.7%[46.1 µM]	-3.6%	3.3%	u
Cc1c(N2C(=O)/C(=C3/C(=O)N(C)c4ccccc43)SC2=S)c(=O)n(-c2ccccc2)n1C	4.1	15.1%[38.3 µM]	0.3%[46.1 µM]	-0.1%	6.7%	118.9
CCn1c(=O)cc(OCC(=O)N(C)C2CCCCC2)c2ccccc21	-6.3	14.0%[38.3 µM]	-12.2%[46.1 µM]	20µM*	-10.4%	-19.0
CC1CCN(c2nc3ccc(C(=O)N4CCN(Cc5ccc6c(c5)OCO6)CC4)cc3s2)CC1	24.4	17.5%[38.3 µM]	-18.3%[46.1 µM]	u	17.8µM*	-18.8
CCN(CC)S(=O)(=O)c1cc(C(=O)Nc2ccccc2[N+](=O)[O-])ccc1Cl	x	11.9%	-22.8%	-11.1%	-6.6%	41.4
CC(/C=C1\SC(=S)N(CCCC(=O)Nc2ccc(C(=O)O)c(O)c2)C1=O)=C\c1ccccc1	-12.3	18.5%	-17.0%	6.31µM*	u	-13.8
